# Screening results from PubChem BioAssay.
# Ba/F3 V617F tox – loss of viability in JAK2V617F-driven Ba/F3 cells; Ba/F3 EpoR-JAK2V617F viability, ATP luminescence; inhibition, % at 5.6 µM; 1.1% of 220,000 active;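 active means inhibition above the campaign mean plus 3 SD over all tested compounds, cut at about 24% in these data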;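 further: cytokine-independent growth of Ba/F3 cells driven by EpoR plus mutant JAK2; 0% = DMSO-treated cells and 100% = JAK inhibitor I control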
# BaF3 parental – parental Ba/F3 viability inhibition as JAK2V617F counter-screen. AID 1486. CellTiter-Glo ATP luminescence. inhibition, % at 5.6 µM. 1.1% of 220,000 active;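 active means inhibition above a per-campaign cutoff, the mean inhibition of all tested compounds plus 3 SD, cut at about 27% in these data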;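 further: 0% = DMSO wells and 100% = JAK Inhibitor I control wells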
# IEC-6 tox – kills IEC-6 intestinal cells in KLF5 counter-screen; IEC-6 cytotoxicity, luminescence viability; inhibition, % at 5 µM; 0.78% of 290,000 active; AID 1825; in the data active means inhibition above about 22%;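 further: 0% = plate median of test compound wells and 100% = cytotoxic reference compound wells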
# aSyn 5UTR inh – MLPCN primary screen, SNCA 5' untranslated region; alpha-synuclein 5'UTR reporter, inhibitor activity; AID 1813; inhibition, % (tested at 7.5 µM); 0.82% of 300,000 active; in the data active means inhibition above about 60%;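 further: H4 neuroglioblastoma cells stably carrying SNCA 5'UTR luciferase fusion; 0% = DMSO wells and 100% = positive control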
# KLF5 inhibitor – inhibitors of KLF5 expression | DLD-1 KLF5 promoter-luciferase reporter, luminescence | AID 1700 | inhibition, % at 5 µM | 0.23% of 290,000 active;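 active means inhibition above a per-plate limit of that plate's mean compound inhibition plus 3 SD, cut at about 60% in these data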;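 further: 0% = DMSO wells and 100% = LY294002 at 200 µM; higher means less KLF5 promoter-driven luciferase light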
# APP 5UTR inh – APP translation inhibition; inhibition, % at 2 µM; SH-SY5Y APP 5'UTR-luciferase reporter, luminescence; 0.82% of 190,000 active;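 active means inhibition above a set limit, derived from the sample mean plus 3 SD, cut at about 45% in these data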
# Numbers without * were called inactive; ? = inconclusive; . = not tested or not shown. In the library only some 2.1% were active in any assay of this set; here they are far more common.
SMILES,Ba/F3 V617F tox,BaF3 parental,IEC-6 tox,aSyn 5UTR inh,KLF5 inhibitor,APP 5UTR inh
Cc1ccccc1-c1nc(-c2ccccn2)no1,11,12,16,95*,10,-90
CCCCCCn1c(NCC)nc2c1c(=O)n(C)c(=O)n2C,54*,59*,16,-11,-15,2
NS(=O)(=O)c1cccc(NC(=O)COC(=O)C2(c3cccc(F)c3)CCCC2)c1,4,9,-5,13,9,18
CN1CCN(C(c2cccnc2)c2ccc3cccnc3c2O)CC1 (configuration not stated),14,10,3,-11,41,5
CC1CCCCN1C(=O)COC(=O)c1cc([N+](=O)[O-])ccc1N (configuration not stated),.,.,.,-41,.,.
O=C1CCCN1CCC(=O)N1CCCC(CO)(Cc2ccccc2)C1 (configuration not stated),.,.,-7,-98,-88,.
Cc1cc(N)c2cc(NC(=O)/C=C/c3ccccc3Cl)ccc2n1,-2,7,1,107*,7,.
Cc1cc2oc(=O)cc(Cn3ncc(Cl)c(Cl)c3=O)c2cc1Cl,1,3,-5,3,-22,88*
COc1ccc(-c2nnc3sc(C4CCCCC4)nn23)cc1OC,-2,3,-7,65*,-16,-20
COc1cc(OC)c2cc[nH]c2c1,-4,0,1,15,0,-11
CCCCOCCCNc1ncnc2c1[nH]c1ccccc12,64*,61*,14,-53,-28,5
COc1ccc(-c2ccc(-c3nnn(CC(C)=O)n3)cc2)cc1,0,6,3,-189,-118,-87
COc1cc(SC)ccc1C(=O)Nc1ccc(Br)cn1,-5,1,-3,101*,-97,.
O=C(C[N+]1(CC#Cc2ccccc2)CCOCC1)c1ccc(Cl)cc1,6,5,9,-15,1,-27
CCCN(C(=O)COC(=O)CNC(=O)c1ccc2ccccc2c1)c1c(N)n(Cc2ccccc2)c(=O)[nH]c1=O,.,.,.,-1,.,.
CCSc1nnc2ccc(-c3ccc(OC)c(OC)c3)nn12,.,.,10,62*,-36,.
CCCCn1c(=O)[nH]c(=O)c2c1nc(-c1ccccc1OC(F)F)n2C,.,.,-8,17,-24,.
O=C(Nc1ccc([N+](=O)[O-])cc1)Nc1nc(-c2ccc(Cl)s2)cs1,-2,4,-10,92*,6,56*
O=C(CSc1nc2ccccc2c(=O)[nH]1)Nc1ccccc1O,.,.,-1,-9,-41,.
CN1/C(=C\C(=O)c2ccco2)C(C)(C)c2ccccc21,72*,65*,9,4,-6,-8
CC1CSc2n(-c3cccc(C(F)(F)F)c3)cc(-c3ccccc3)[n+]21 (configuration not stated),56*,84*,7,-22,-12,-23
CCC(C)(C)c1ccc(Oc2ccc(N)cc2)cc1,13,15,1,127*,51,80*
Cn1c(CNC(=O)CCNC(=O)c2ccccc2)cc(=O)n(C)c1=O,.,.,-1,16,-8,.
CCCCn1nnnc1SCC(=O)NC1CCCCC1,.,.,7,5,-1,.
CCOC(=O)/C(=N\Nc1ccccc1)S(=O)(=O)c1ccccc1,1,7,6,-6,-17,10
SMILES,Ba/F3 V617F tox,BaF3 parental,IEC-6 tox,aSyn 5UTR inh,KLF5 inhibitor,APP 5UTR inh
COc1ccc(-n2c(-c3ccc(Br)cc3)c[n+]3c2SC(C)C3)cc1 (configuration not stated),76*,67*,5,-3,-25,-37
CCOc1ccc(NS(=O)(=O)c2cc(NC(=O)c3ccc(C)cc3)ccc2Cl)cc1,80*,70*,56*,10,48,87*
C[C@H](NC(=O)[C@@H]1CSC2c3ccccc3C(=O)N21)C(=O)NC1CCCCC1 (some centres not stated),.,.,3,22,8,.
CCn1c(SCc2ccccc2Cl)nc2nc3c(cc2c1=O)CCCC3,2,5,-4,0,-34,70*
O=c1cnc2ccccc2n1Cc1ccc(Br)cc1,.,.,10,-65,-37,.
CN(C(=O)COC(=O)C1CCN(S(=O)(=O)c2ccc3c(c2)OCCO3)CC1)C1CCCCC1,.,.,.,10,.,.
CC1=C(C#N)C(=O)N(C2CCS(=O)(=O)C2)C(=O)/C1=C\c1ccco1 (configuration not stated),3,-1,-19,12,-7,.
CCCN(CCC)CCNC(=O)C1CCN(Cc2nc(-c3ccc(Cl)cc3)oc2C)CC1,7,19,57*,-30,3,16
CCCC(=O)OCCNc1cc(Sc2nccn2C)c2nonc2c1[N+](=O)[O-],-1,3,0,-1,-6,75*
CCOC(=O)C(NC(=O)C1C(C)N1S(=O)(=O)c1ccc(C)cc1)C(=O)OCC (configuration not stated),.,.,2,3,-18,.
O=C(CSc1nc2ccccc2c(=O)n1CC1CCCO1)NCCc1ccccc1 (configuration not stated),.,.,-3,1,-46,.
COc1ccc(CCNCC(O)Cn2c3ccccc3c3ccccc32)cc1OC (configuration not stated),2,11,6,120*,-22,-6
O=C(NCc1ccc(N2CCCC2=O)cc1)c1cc(COc2c(F)cccc2F)on1,.,.,-2,-17,-4,.
CC(C)C(=O)Nc1ccc(-c2nc3ncccc3o2)cc1,.,.,9,-9,-53,.
O=C(Nc1cccc(Cl)c1)Nc1ccnc(-c2cccnc2)n1,7,0,-10,25,-8,56*
COc1ccc(NS(=O)(=O)c2ccc(N3CCOCC3)c(NC(=O)c3ccc(F)cc3)c2)cc1,38*,43*,3,-12,-10,-12
Cc1cc(NC(=O)CCC(=O)N(Cc2ccco2)C2(C(=O)NC3CCCCC3)CCN(C)CC2)no1,0,89*,1,17,-17,9
COc1ccc(CCN(C)C(=O)C2CCN(C(=O)Nc3ccccc3)CC2)cc1OC,.,.,.,9,.,.
CCOc1ccccc1/C=N/Nc1ccc(Cl)nn1,.,.,-2,-20,33,.
CCCOc1c(OC)cccc1C1CC(=O)Nc2cc3c(cc21)OCO3 (configuration not stated),0,1,0,-3,-4,9
C=CCOC(=O)c1[nH]c2c(c1C)C(=O)CC(c1cc(OC)c(OC)c(OC)c1)C2 (configuration not stated),41*,44*,5,-13,9,-12
COc1ccc(C2=NN(C(=O)CSc3nc4ccccc4s3)C(c3ccc(F)cc3)C2)cc1 (configuration not stated),-7,-3,-2,-21,6,81*
FC(F)(F)c1ccccc1NC(=S)N/N=C1\CC2CC=CC12 (configuration not stated),4,11,0,.,-3,86*
COc1ccccc1C(=O)NC(=S)/C=C1/N(C)c2ccccc2C1(C)C,37*,37*,-2,-11,-26,3
COc1ccc(C(=O)/C(C#N)=N/Nc2ccccc2[N+](=O)[O-])cc1,-1,2,4,-26,-6,70*
CC(NC(=O)c1cc(COc2ccc3ncccc3c2)on1)c1ccc(F)cc1 (configuration not stated),31*,36*,7,3,-26,.
CN1/C(=C/C=N/n2cnnc2)C(C)(C)c2ccccc21,0,4,9,11,-16,5
Cc1csc2ncc(C(=O)N3c4ccccc4CC3C)c(=O)n12 (configuration not stated),-2,39*,4,-24,-24,-2
N=c1c2c(n(Cc3cccc(Cl)c3)c3c1CCC3)CCCC2,72*,61*,6,?,28,0
